These results are taken from PubChem BioAssay (EPA / NIEHS).

By AC50 is commonly meant the concentration giving half of the maximal activity seen.

Inconclusive results are not listed. Active and inactive are the calls of the source. The calls were made as follows: active = hit-call score of the fitted dose curve at least 0.9, where 1 is the maximum; inconclusive = response in the unintended direction; inactive = score below 0.9.

The test in a line: Tanguay_ZF_120hpf_OTIC_legacy: (Legacy) Oregon State University Tanguay Lab 120 Hour Post-fertilization zebrafish Assay for Otic Vesicle Malformation (AID 2283639). Summed up:
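Wild-type zebrafish larvae, whole-embryo exposure from early stage to 120 hpf at 28C. Binary brightfield scoring of otic vesicle morphology, fitted in the positive direction against the DMSO baseline.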
On to `C=CC(=O)NCNC(=O)C=C`, for which the call was inactive.

As for `Cc1ccccc1[N+](=O)[O-]`, the molecule was called inactive. On the same count and under the same terms, the value for `NS(=O)(=O)C(F)(F)C(F)(F)C(F)(F)C(F)(F)C(F)(F)C(F)(F)C(F)(F)C(F)(F)F` was “inactive”. Same read-out and setting: the value for `ClC1=C(Cl)[C@]2(Cl)[C@@H]3[C@@H](Cl)[C@H]4O[C@H]4[C@@H]3C1(Cl)C2(Cl)Cl` was “inactive”; that for `Nn1cnnc1` was “inactive”. On the same count and under the same terms, the value for `CCC(=O)O[C@H]1CC[C@H]2[C@@H]3CCC4=CC(=O)CC[C@]4(C)[C@H]3CC[C@]12C` was “inactive”; that for `CC1=C2C[C@H]3[C@@H](CC=C4C[C@@H](O)CC[C@@]43C)[C@@H]2CC[C@]12O[C@@H]1C[C@H](C)CN[C@H]1[C@H]2C` was “inactive”; that for `Cc1cc2c3c(c1)C(c1ccccc1)=N[C@@H](NC(=O)c1ccncc1)C(=O)N3CC2` was “inactive”. For the molecule `Cc1cccc([N+](=O)[O-])c1`, the call was inactive. `ClC1=C(Cl)[C@]2(Cl)[C@@H]3[C@H]4C[C@H]([C@@H]5O[C@H]45)[C@@H]3[C@@]1(Cl)C2(Cl)Cl`: the molecule was classed as inactive. Same read-out and setting: next, `Cc1ccccc1CO[C@@H]1C[C@@]2(C(C)C)CC[C@]1(C)O2`: “inactive”. Take `CO/C=C(/C(=O)OC)c1ccccc1COc1cccc(C(F)(F)F)n1`: the concentration at half-maximal activity (AC50) is 12.7 µM (active). Regarding `O=C(O)C(F)(F)C(F)(F)C(F)(F)C(F)(F)C(F)(F)C(F)(F)C(F)(F)C(F)(F)F`, the result was inactive. On the same count and under the same terms, next, `N#Cc1ccc(N(CC(N)=O)CC(F)(F)F)cc1C(F)(F)F`: “inactive”; `O=C(N[C@H]1CN2CCC1CC2)c1cc2ccoc2cn1`: “inactive”. Still for that read-out and setting: next, `C=CC(N)=O`: “inactive”; `CCNc1nc(NC(C)C)nc(SC)n1`: “inactive”.

On to `Oc1ccc(C(c2ccc(O)cc2)(C(F)(F)F)C(F)(F)F)cc1`, for which the half-maximal activity concentration (AC50) is 51.7 µM (active). In the case of `CCOC(=O)C(O)(c1ccc(Cl)cc1)c1ccc(Cl)cc1`, the call was inactive. Regarding `CCC(C)c1cc([N+](=O)[O-])cc([N+](=O)[O-])c1O` (configuration not stated), the molecule was called inactive. As for `O=NN(c1ccccc1)c1ccccc1`, the result was inactive. As for `CC(C)C(=O)OCC(C)(C)C(OC(=O)C(C)C)C(C)C` (configuration not stated), the outcome was inactive. Still for that read-out and setting: the value for `Cc1cc(-c2ccc(N)c(C)c2)ccc1N` was “inactive”. On the same count and under the same terms, the value for `Nc1ccc(-c2ccc(N)cc2)cc1` was “inactive”; that for `Cc1ccccc1O` was “inactive”. With `CCOCCOC(C)=O`, the molecule was classed as inactive. The same measure, in the same setting: next, `CCCCCCCCOC(=O)c1ccccc1C(=O)OCCCCCCCC`: “inactive”. Still for that read-out and setting: the value for `Cc1ccc(O)c(C)c1` was “inactive”; that for `Oc1c(Cl)c(Cl)c(Cl)c(Cl)c1Cl` was “inactive”. The same measure, in the same setting: next, `CN(C)CCO`: “inactive”. Take `O=C(NC(=O)c1c(F)cccc1F)Nc1cc(Cl)c(OC(F)(F)C(F)F)c(Cl)c1`: the outcome was inactive. Consider `CCC(C)(CC)c1cc(NC(=O)c2c(OC)cccc2OC)on1`, for which the call was inactive.
